# Screens deposited in PubChem BioAssay by National Center for Advancing Translational Sciences (NCATS).
# GAA spleen mod = inhibitors or activators of human alpha-glucosidase in spleen homogenate; actives 0.006% (n = 240,000); human spleen homogenate, 4-MU-alpha-glucoside fluorescence; Potency, µM (titrated, usually from 79.9 µM), inactives show at the top dose activity change, negative = inhibition, actives largely listed as inhibitors; P10253; AID 2112;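 further: potency means the concentration at half of the fitted maximal effect; 0% = enzyme with vehicle and -100% = no enzyme basal signal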
#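 Human spleen homogenate (1 ug) incubated with compounds and 1 mM 4-methylumbelliferyl-alpha-D-glucopyranoside in pH 5.0 citrate/phosphate buffer, 37 C, 40 min. Stopped at pH 10; 4-MU fluorescence (Ex 365/Em 440 nm); AC50 by Hill fit.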
# Coupling enz = counter-screen for Giardia aldolase inhibitors: coupling enzyme system | actives 0.67% (n = 290,000) | activity change, negative = inhibition, % at 58.2 µM, hits read low | coupling enzyme system counterscreen, AmpLite Red fluorescence; in the data active means activity change below about -30%
#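 Compounds tested against the coupling enzymes alone at 57.5 uM final; readout was AmpLite Red fluorescence (525/598 nm) after 20 min at RT.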
# GAA glycogen mod = alters human alpha-glucosidase cleavage of glycogen | recombinant GAA, glycogen substrate, Amplex Red glucose oxidase fluorescence | Potency, µM (series often up to 76.4 µM), for inactives: at the highest dose activity change, negative = inhibition, actives largely listed as inhibitors | actives 0.38% (n = 300,000) | AID 2100;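 further: potency means the concentration at half of the fitted maximal effect; 0% = full enzyme reaction and -100% = no-enzyme basal signal; the screen sought inhibitors and activators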
#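 Recombinant enzyme (4 nM final) with compounds titrated up to 77 uM and bovine liver glycogen (30 ug) in citrate pH 5.0, 0.01% Tween-20, 37 C 40 min. Released glucose detected by Amplex Red/glucose oxidase (Ex 573/Em 610); AC50 from Hill fits.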
# B2AR arrestin = beta2AR (human) beta-arrestin recruitment activity; actives 0.02% (n = 330,000); P07550; beta-arrestin recruitment to beta2AR, cell-based reporter; Potency, µM (top dose mostly 46.1 µM), inactives show top-dose activation, usual class: activators; AID 492947;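 further: potency means the concentration at half of the fitted maximal effect; 0% = DMSO controls and full agonism = EC100 isoproterenol or metaproterenol; nearly all actives have a fitted effect of over 65% in size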
# Target sequence (P07550 whole entry, looked up): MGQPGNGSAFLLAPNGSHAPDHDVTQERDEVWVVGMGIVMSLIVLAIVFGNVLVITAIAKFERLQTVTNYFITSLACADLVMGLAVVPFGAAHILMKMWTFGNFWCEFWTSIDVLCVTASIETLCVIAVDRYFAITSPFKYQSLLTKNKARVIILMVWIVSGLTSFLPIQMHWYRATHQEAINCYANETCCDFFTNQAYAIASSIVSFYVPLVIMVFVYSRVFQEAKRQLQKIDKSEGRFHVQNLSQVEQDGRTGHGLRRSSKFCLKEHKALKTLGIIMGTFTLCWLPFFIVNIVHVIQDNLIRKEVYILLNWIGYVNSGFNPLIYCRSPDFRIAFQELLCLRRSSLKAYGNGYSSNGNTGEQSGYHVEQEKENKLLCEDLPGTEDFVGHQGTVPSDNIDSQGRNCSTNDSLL
# GAA inh = alpha-glucosidase (human) inhibition; Potency, µM (titrated, usually from 76.9 µM), for inactives: at the highest dose activity change, negative = inhibition, usual class: inhibitors; actives 0.005% (n = 200,000); AID 1466; purified human GAA, 4-MU-alpha-glucoside fluorescence; P10253;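 further: potency means the concentration at half of the fitted maximal effect; plate controls were uninhibited enzyme wells for no effect and no-enzyme background for full effect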
#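 Read-out is 4-methylumbelliferone fluorescence (Ex 365/Em 440 nm) after NaOH/glycine stop at pH 10. Enzyme 4 nM, substrate 400 uM, pH 5.0 citrate buffer, 20 min room temperature; AC50 from Hill-equation concentration-response.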
# An asterisk follows results filed as active; ? = inconclusive; nt = no result shown; ! = a repeat was not active; [ ] = another dose, or the depositor's remark. A selection: hits, their analogues and other compounds. The true share with any hit is near 0.85%. Unless noted, the call rests on the fitted dose curve; in most records, active means well fitted curve in the direction sought with a large enough effect; inconclusive means small, poorly fitted or top-dose-only effect, or another doubt; inactive means no such curve, though single readings can be large; an effect the other way counts as inactive or inconclusive. Unless noted, on the % scale 0 is the no-effect control and ±100 the full control effect.
SMILES,GAA spleen mod,Coupling enz,GAA glycogen mod,B2AR arrestin,GAA inh
Cc1nc2ccc(NC(=S)NCCCO)cc2nc1C,11%,-30*,-13%,0%,?
COc1ccc(C(=O)COC(=O)C2CC3CCCC(C2)C3=O)cc1Br (configuration not stated),nt,nt,nt,0%,nt
CC(=O)N1CCc2cc(S(=O)(=O)NC(CC(C)C)C(=O)NCCc3cccc(C)c3)ccc21 (configuration not stated),nt,nt,16%[76.3 µM],nt,nt
COc1cccc(CNc2ccc(S(=O)(=O)Nc3nccs3)cc2)c1O,3%,2,5.6µM*,0%,-6%
Oc1ccc(-c2nc(-c3ccc(O)c(O)c3)cs2)cc1,1%,-4,11µM*,0%,-9%
CN(Cc1ccccc1)S(=O)(=O)c1cccc2cccnc12,1%,-31*,6%,0%,-8%
COc1cccc([C@@H]2Oc3ccc(OC)cc3C[C@H]2OC(=O)Nc2ccc(OC(F)F)cc2)c1,-6%,2,nt,nt,nt
COc1cc(C(CCN2CCCC2)c2c(OC)cc(OC)c3c2OC(=O)CC3c2ccc(N(C)C)cc2)cc(OC)c1OC (configuration not stated),-2%,-2,nt,nt,nt
O=C(NCCCN1CCOCC1)c1sc2cc([N+](=O)[O-])ccc2c1Cl,-6%,-60*,21%,-1%,-15%
COc1cccc2c1C(=O)c1c(O)c3c(c(O)c1C2=O)C[C@@](O)(C(C)=O)C[C@@H]3O[C@H]1C[C@H](N)[C@H](O)[C@H](C)O1,-1%,-52*!,-15%,-1%,10%[15.4 µM]
CC(C)c1ccc(O)c(N)c1,-8%,-9,10µM*,-1%,2%
c1cc2cn[nH]c2cc1NC1CCCCCC1,-10%,-67*,-10%,0%,-1%
CN1CCN(C(=S)C(=O)Nc2ccc(Br)cc2)CC1,-8%,-37*,-14%,0%,?
O=[N+]([O-])C1=CC=C2C(=NC3(CCCCC3)N2O)C1=NCCO,-6%,-53*,9%,-1%,5%
Cc1nc2ncccn2c1-c1csc(Nc2ccc(O)cc2)n1,0%,-2,22µM*,0%,-4%
[O-][n+]1onc2c1CCC1N(O)C(c3ccccc3)CC21O (configuration not stated),-2%,0,28µM*,0%,1%
COC(=O)c1ccc(C(NC(=O)OCc2ccccc2)/C(=C/[C@@H](C)C(=O)NCC2CC2)c2cccnc2)cc1 (some centres not stated),-8%,0,nt,nt,nt
COC(=O)CCCC1=CC2=C(c3ccccc3)C(=O)C(C)(OC(=O)C3CCCC3)C(=O)C2=CN1Cc1ccccc1 (configuration not stated),-5%[17.4 µM],-3,nt,nt,nt
O=S(=O)(Nc1c(S(=O)(=O)c2ccccc2)c2nc3ccccc3nc2n1C1CCCCC1)c1ccccc1,2%,-53*,10%,4%,?
COCc1[nH]nc2c1C(c1c(F)cccc1Cl)C(C#N)=C(N)O2 (configuration not stated),2%,-39*,-10%,0%,-3%
Cn1c(-c2ccc3c(c2)OCO3)cnc1NCc1cccc(Cl)c1,-7%,1,18µM*,0%,-3%
CC(C)COc1ccc(C(=O)Nc2cccc(-c3nc4ccccc4[nH]3)c2)cc1,nt,nt,-4%[76.3 µM],nt,nt
O=[N+]([O-])c1cccc(NNS(=O)(=O)c2ccccc2F)c1,nt,-30*,1%,0%,nt
CN1CCc2c(sc(N)c2C(N)=O)C1,6%,-33*,22%,0%,8%
C=CC1CO1 (configuration not stated),4%,nt,nt,nt,nt
SMILES,GAA spleen mod,Coupling enz,GAA glycogen mod,B2AR arrestin,GAA inh
CCCCNc1nc(C)nc2c1nc(-c1ccccc1)n2CC(C)(C)CN(C)C,-5%,3,nt,nt,nt
CC(=O)c1ccc2c(c1)C1C=CCC1C(C(=O)O)N2 (configuration not stated),-5%,3,?,0%,4%
N#Cc1c(/N=C/c2cc3ccccc3s2)sc2c1CCC2,0%,1,-14%,0%,-7%
COc1ccc(-c2nnc3n2N=C(c2c(OC)cccc2OC)CS3)cc1,7%,-5,nt,nt,nt
Cc1nnsc1C(=O)NNc1ccc(C(C)C)cc1,3%,1,-11%,0%,-13%
Cc1ccc(C)c(NC(=S)Nc2cccnc2)c1,0%,2,-5%,0%,5%
COC(=O)c1ccc(-c2nc(O)c(C)s2)cc1,2%,2,?,0%,3%
CSCC[C@@H]1NC(=O)C/C=C\[C@@H](C)COC(=O)[C@H](C)COC1=O,1%[17.4 µM],0,nt,nt,nt
COc1ccc(-c2csc(NC(=O)C3CC(=O)N(c4ccc5c(c4)OCCO5)C3)n2)cc1 (configuration not stated),-4%,-1,-1%,0%,-10%
Cc1ccc(N=Cc2ccc[nH]2)c(O)c1,0%,-34*,?,0%,-2%
CN1N=C(C(C)(C)C)CC1=O,10%,-32*,?,-1%,2%[15.4 µM]
Cc1nc2ccc(NC(=S)NC3CC3)cc2nc1C,-8%,-5,5%,-1%,-5%
Cc1cccc(CNc2ncnc3ccc(-c4ccccc4CN(C)C)cc23)c1,7%,-1,nt,nt,nt
CNC(=S)NNc1nc(N2CCOCC2)nc(N2CCOCC2)n1,7%,1,7.9µM*,0%,-5%
COc1ccc(NC(=O)c2cc(S(=O)(=O)N(Cc3ccccc3)c3ccccc3)ccc2Cl)cn1,-2%,-44*,0%,-1%,7%
CCOC(=O)C1CCCN(C2=C(NS(=O)(=O)c3ccc(Br)cc3)C(=O)c3ccccc3C2=O)C1 (configuration not stated),nt,-38*,2%[76.3 µM],-1%,nt
COC(=O)CN1CC(=O)c2ccccc2S1(=O)=O,4%,12,nt,nt,nt
CC(=O)Nc1ccc(Nc2nc3c(S(=O)(=O)c4cccc(Cl)c4)nnn3c3ccsc23)cc1,nt,nt,15%[76.3 µM],nt,nt
CC1(C)CCC[C@@](C)([C@H]2CC[C@]3(C)[C@@H]2[C@H](O)C[C@@H]2[C@@]4(C)CC[C@H](O)C(C)(C)[C@@H]4CC[C@]23C)O1,8%,5,nt,nt,nt
CN(C)c1nc(=NCc2ccco2)ss1,-4%,-56*,2%,2.2µM*,-7%[15.4 µM]
CC1(C)CC=C(O[Si](C)(c2ccccc2)c2ccccc2)CC1,-4%,2,nt,nt,nt
CN1CCN(c2ncc3nc(-c4cccc(C#N)c4)c(=O)n(CCC#N)c3n2)CC1,0%,0,nt,nt,nt
Cn1ncc([N+](=O)[O-])c1C(=O)N/N=C/c1cccc([N+](=O)[O-])c1,-13%,-35*,-4%,0%,-9%
CSc1nn(Cc2cccc(F)c2)c(N(C(C)=O)C(C)=O)c1S(=O)(=O)c1ccccc1,nt,nt,-2%[76.3 µM],nt,nt
Cc1ccc(/C(=N/Nc2ncnc3ccccc23)C(=O)O)cc1,nt,-7,nt,11µM*,nt
